Assay outcomes as filed in PubChem.
GCN5L2 inh: qHTS Assay for Inhibitors of GCN5L2; Histone acetyltransferase KAT2A (Homo sapiens), Q92830; GCN5L2 HAT assay, ThioGlo1 CoA-SH fluorescence; Potency, µM (highest dose often 58.9 µM), usual class: inhibitors; 390,000 tested, 0.21% active
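ThioGlo1-coupled HAT assay: 20nM GCN5L2, 70uM acetyl-CoA, 75uM H3(1-25) peptide, pH 7.5. Fluorescence read at 340/540nm at start and after 20 min at room temperature.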
GLS inhibitor: qHTS for Inhibitors of Glutaminase (GLS). Glutaminase kidney isoform, mitochondrial (Homo sapiens), O94925. Potency, µM (top dose mostly 45.5 µM), actives largely listed as inhibitors. GLS enzymatic activity, qHTS titration. 410,000 tested, 0.21% active. AID 624170, 2012
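Compounds were pin-transferred onto hKGA, after which L-glutamine (1 mM solution) and a detection mix of glutamate oxidase, HRP and Amplex Red were added. Initial and 30 min RT fluorescence reads were collected.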
PLK1 PBD block: qHTS for Inhibitors of PLK1-PDB (polo-like kinase 1 - polo-box domain): Primary Screen; Potency, µM, hits mostly inhibitors; Serine/threonine-protein kinase PLK1 (Homo sapiens), P53350; 360,000 tested, 2.8% active; AID 720504, 2013; Plk1 PBD binding of FITC phosphopeptide, fluorescence polarization; note: series mostly up to about 57 µM; nearly all actives have a fitted effect of over 65% in size
VDR inhibitor: Inhibitors of the vitamin D receptor (VDR): qHTS | 400,000 tested, 0.93% active | Potency, µM, usual class: inhibitors | Vitamin D3 receptor (Homo sapiens), P11473 | VDR-SRC2-3 peptide fluorescence polarization, 2 h
Target sequence (P11473 whole entry, looked up): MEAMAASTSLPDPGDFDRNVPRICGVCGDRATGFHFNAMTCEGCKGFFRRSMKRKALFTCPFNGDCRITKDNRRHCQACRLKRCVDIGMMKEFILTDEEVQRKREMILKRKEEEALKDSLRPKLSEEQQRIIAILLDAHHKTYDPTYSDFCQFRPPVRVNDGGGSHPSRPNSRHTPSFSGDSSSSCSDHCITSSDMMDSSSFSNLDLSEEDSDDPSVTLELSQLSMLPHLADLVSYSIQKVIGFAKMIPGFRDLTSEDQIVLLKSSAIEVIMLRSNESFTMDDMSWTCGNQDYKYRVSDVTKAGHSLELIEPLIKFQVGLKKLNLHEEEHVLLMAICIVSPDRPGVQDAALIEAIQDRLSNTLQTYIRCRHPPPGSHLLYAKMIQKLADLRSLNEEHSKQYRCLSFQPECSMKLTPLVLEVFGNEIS
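VDR–SRC2-3 interaction, FP format. Cmpds 23 nl via pintool, brief spin, 2 h ambient incubation.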
PI4K2A inh: qHTS for small molecular inhibitors of PI4K2A. Phosphatidylinositol 4-kinase type 2-alpha (Homo sapiens), Q9BTU6. purified PI4K2A, ADP-Glo luminescence, 1 h; stronger effect = lower value. activity change, negative = inhibition, % at 76.9 µM. 420,000 tested, 0.13% active. AID 1346378, 2018; in the data active = activity change below about -50%; inconclusive = mostly about -30% to -49%
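PI4K2A activity was measured by ADP-Glo luminescence: enzyme (4 ug/mL stock) and phosphatidylinositol (1.2 mM stock) in Tris pH 7.5/MgCl2/EGTA/Triton X-100 buffer were reacted with ATP (300 microM stock) for one hour at ambient temperature.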
A number is an active result; n = inactive; u = inconclusive; x = no result given. A selection: hits, their analogues and other compounds. The true share with any hit is near 3.1%. Unless noted, calls come from the whole dose curve; as a rule, active = well fitted curve in the direction sought with a large enough effect; inconclusive = small, poorly fitted or top-dose-only effect, or another doubt; inactive = no such curve, though single readings can be large; an effect the other way counts as inactive or inconclusive.

SMILES	GCN5L2 inh	GLS inhibitor	PLK1 PBD block	VDR inhibitor	PI4K2A inh
CC(=O)Nc1ccc(NC2=C/C(=N/S(=O)(=O)c3cccs3)c3ccccc3C2=O)cc1	n	n	n	n	n
CCCCCCn1c(SCCN2CCOCC2)nc2c1c(=O)[nH]c(=O)n2C	n	n	n	n	n
CC(=O)N[C@@H]1C[C@@H]2O[C@H](CO)CC[C@@H]2O[C@@H]1CCc1ccc(-c2ccc(F)cc2)cc1	x	x	x	x	n
Cc1cc(Br)ccc1NC(=O)CN(C)C(=O)CCSc1ccc(F)cc1	n	n	27µM	n	n
O=C(CN1C(=O)C2C3C=CC(C4CC34)C2C1=O)Nc1cccc2ncccc12 (stereo unspecified)	n	n	30µM	n	n
CC(=O)c1ccc(NS(=O)(=O)c2ccc(N)cc2)cc1	n	n	29.9µM	u	n
CCOc1ccc(Cl)cc1S(=O)(=O)n1nnc2ccccc21	n	n	27µM	n	n
C=CCSSSCC=C	22µM	n	x	25µM	x
Cc1ccc(C(=O)NCCSC(C)(C)C)cc1	n	n	n	n	-58.8
CCCCOc1ccccc1NC(=O)c1ccc(=O)[nH]c1	n	n	30µM	n	n
Oc1cc(CNCc2ccccc2)c(O)cc1CNCc1ccccc1	x	17.8µM	u	n	n
CC(C)CN(C(=O)COC(=O)CCc1c[nH]c2ccccc12)C1CCS(=O)(=O)C1 (stereo unspecified)	n	n	n	n	n
CC(=O)N1CCN(c2ccc(NCc3cccs3)cc2)CC1	n	n	u	n	n
COCCOC(=O)c1c(C)n(C)c2ccc(OC(=O)N3CCOCC3)cc12	n	n	n	n	n
O=C(Nc1ccccc1)Nc1ccc(O)c2ccccc12	x	n	u	50.1µM	n
C(=N\Nc1nc(-c2ccccc2)cs1)/c1cccs1	n	n	30µM	n	n
C/C1=C2/[N-]C(C(CC(N)=O)[C@@]2(C)CCC(=O)NCC(C)OP(=O)([O-])O[C@H]2[C@@H](O)[C@@H](n3cnc4cc(C)c(C)cc43)O[C@@H]2CO)[C@]2(C)N=C(/C(C)=C3N=C(/C=C4N=C1C(CCC(N)=O)C\4(C)C)[C@@H](CCC(N)=O)[C@]\3(C)CC(N)=O)[C@@H](CCC(N)=O)[C@]2(C)CC(N)=O.CC(=O)O.[Co] (stereo partly specified)	n	n	x	10µM	x
CC1CCC(C(C)C)C(=O)/C1=C/c1ccc(N)cc1 (stereo unspecified)	n	u	24µM	u	n
O=c1cc(-c2ccc(O)cc2)oc2c1ccc1ccccc12	n	n	n	n	n
CC(C)C(=O)OCc1cn(-c2ccc(Cl)c(Cl)c2)nn1	n	n	21µM	n	n
COc1ccccc1NC(=O)O[C@@H]1CC[C@@]23CCCN2C(=O)CCC[C@H]3C1	x	x	x	x	n
CC(C)=CCC/C(C)=C/CC/C(C)=C/C(=O)OCC(=O)[C@@]1(O)CC[C@H]2[C@@H]3CCC4=CC(=O)C=C[C@]4(C)[C@H]3[C@@H](O)C[C@@]21C	x	x	x	x	n
CCN(CC)S(=O)(=O)c1cccc(-c2n[nH]c(=S)n2/N=C/c2ccc(Br)cc2)c1	n	n	21µM	n	n
Cc1nc(COC(=O)c2cc(O)c3ccccc3c2O)cs1	n	n	21.2µM	u	n
O=C(NC(=S)N1CCCc2ccccc21)c1ccc(Cl)cc1	n	n	26.7µM	u	n
SMILES	GCN5L2 inh	GLS inhibitor	PLK1 PBD block	VDR inhibitor	PI4K2A inh
Clc1ccc(-c2cccs2)nn1	n	n	n	n	n
CCCCNC(=O)n1c(SC)nc2ccccc21	n	n	u	n	n
O=C(O)Cc1ccc2c(c1)C(=O)c1ccccc1CO2	x	x	x	x	n
C=CCOC(=O)N[C@H](c1ccc2ccccc2c1)[C@H](C)/C=C/CC(=O)OC	x	x	x	x	n
CN(CCOC(=O)c1cccs1)C1CN(Cc2cn(Cc3ccccc3Cl)nn2)S(=O)(=O)C1 (stereo unspecified)	x	x	x	x	n
CCCCCCCCN1C(=O)[C@@H](CC(=O)NCCC(C)C)C[C@@]2(C(=O)OC)C1=C[C@H](COCc1ccccc1)O[C@@H]2C	x	x	x	x	n
Oc1c(Br)cc(/C=N/n2c(-c3ccccc3)n[nH]c2=S)cc1Br	u	n	u	u	n
CN(C)c1ccc(-c2cncnc2NCCN2CCOCC2)cc1	n	x	x	40µM	x
CCOC(=O)Cc1ccc(NC(=O)c2ccccc2Br)cc1	n	n	n	n	n
Cc1ccc(C(=O)N/N=C/c2cccc(OC(=O)/C=C/c3ccco3)c2)cn1	n	n	26.7µM	n	n
C=CCOC(=O)C(=O)/C=C/c1coc2ccccc2c1=O	n	n	u	14.1µM	n
COC1=C[C@H](C(=O)NCCOC(C)=O)[C@H](C)[C@@H](c2ccccc2)CC1=O	x	x	x	x	n
CCCCC1(Br)C(=O)N(c2ccccc2)N(c2ccccc2)C1=O	n	n	u	71µM	n
CN1CC(O)C2=CC(=O)C(=O)C=C21 (stereo unspecified)	14µM	x	x	11µM	x
O=C(C=Cc1ccccn1)c1ccccc1O	x	n	21.2µM	56.2µM	n
COc1ccc(S(=O)(=O)Cc2ccc(C(=O)N3CCN(c4ccccn4)CC3)o2)cc1	n	n	n	n	n
CC(=O)O[C@@]12CO[C@@H]1C[C@H](O)[C@@]1(C)C(=O)[C@H](O)C3=C(C)[C@@H](OC(=O)C(O)[C@@H](NC(=O)OC(C)(C)C)c4ccccc4)C[C@@](O)([C@@H](OC(=O)c4ccccc4)[C@H]21)C3(C)C (stereo partly specified)	n	n	x	n	x
O=C(NNc1ccccc1)c1ccc(Cl)c(Cl)c1	x	n	n	u	n
Cc1cc(C)c(C(=O)CSc2nnc(N)s2)cc1C	n	n	9.47µM	u	n
CC[N+](CC)(CC)CCOC(=O)C(C1CCCC1)C1CCCC1	x	n	x	x	n
C[C@H]1[C@@H](OC(=O)N2CCOCC2)CC[C@@]23CCCN2C(=O)CCC[C@@H]13	x	x	x	x	n
CCOC(=O)CSC1=NC(=O)/C(=C/c2ccc(Br)cc2)S1	n	n	0.84µM	u	n
COc1ccc(-c2nc3c(C#N)c[nH]n3c2NC2CCCC2)cc1	n	12.6µM	x	n	n
O=C(O)CSc1ccc(NC(=O)Nc2ccccc2F)cc1	n	n	n	n	-54
OC1(CN2CCOCC2)C2CN3CCN(C2)CC1(c1ccccc1)C3 (stereo unspecified)	n	n	21.2µM	n	n
SMILES	GCN5L2 inh	GLS inhibitor	PLK1 PBD block	VDR inhibitor	PI4K2A inh
CCCN1CCN(CC(=O)Nc2nncs2)CC1	n	n	n	n	n
Cc1cccc(NC(=O)CSc2nnc(NC(=O)CN3CCCCC3)s2)c1	n	x	x	x	x
CC(=O)Nc1ccc(SCC(=O)O)cc1	n	n	u	n	n
Cc1ccc(C(=O)NC(Cc2c[nH]c3ccccc23)C(=O)O)cc1 (stereo unspecified)	n	n	n	n	n
S=c1nc(Cc2ccccc2)[nH]c2ccccc12	n	n	n	n	n
Cc1cc(C)cc(-n2c(C)cc(C(=S)N3CCOCC3)c2C)c1	n	n	18.9µM	n	n
